Reference: ChEMBL document CHEMBL1961873, “Compounds: GSK PKIS; Assays: Nanosyn kinase panel” (2012)

What was measured:
[1] = target: Sphingosine kinase 1 (Homo sapiens) (UniProt Q9NYA1); settings: at 1 µM;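 also: mean SPHK1 inhibition value reported from the GSK PKIS kinase panel screen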
[2] = target: T1, Sphingosine kinase 2 (Homo sapiens) (UniProt Q9NRA0); settings: at 0.1 µM
T1 sequence (whole entry): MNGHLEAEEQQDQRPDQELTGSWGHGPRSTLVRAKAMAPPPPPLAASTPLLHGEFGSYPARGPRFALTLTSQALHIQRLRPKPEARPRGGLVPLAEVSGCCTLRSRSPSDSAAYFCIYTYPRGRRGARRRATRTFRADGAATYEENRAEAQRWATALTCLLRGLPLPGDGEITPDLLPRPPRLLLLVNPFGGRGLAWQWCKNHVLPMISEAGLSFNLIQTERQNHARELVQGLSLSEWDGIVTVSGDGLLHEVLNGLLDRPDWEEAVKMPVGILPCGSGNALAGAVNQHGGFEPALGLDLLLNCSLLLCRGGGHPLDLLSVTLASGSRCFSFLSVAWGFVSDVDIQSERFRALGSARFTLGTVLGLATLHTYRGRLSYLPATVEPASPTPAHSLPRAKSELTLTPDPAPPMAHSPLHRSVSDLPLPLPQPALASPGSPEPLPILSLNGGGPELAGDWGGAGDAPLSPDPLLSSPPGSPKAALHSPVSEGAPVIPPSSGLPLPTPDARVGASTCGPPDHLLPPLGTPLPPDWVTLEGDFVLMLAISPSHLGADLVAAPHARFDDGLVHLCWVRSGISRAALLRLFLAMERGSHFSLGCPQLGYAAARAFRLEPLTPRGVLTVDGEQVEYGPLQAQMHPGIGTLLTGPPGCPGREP

[3] = target: T1, Sphingosine kinase 2 (Homo sapiens); settings: at 1 µM
[4] = target: Casein kinase II subunit alpha (Homo sapiens) (UniProt P68400); settings: at 0.1 µM
[5] = target: Casein kinase II subunit alpha (Homo sapiens) (UniProt P68400); settings: at 1 µM
[6] = target: T2, Inhibitor of nuclear factor kappa-B kinase subunit alpha (Homo sapiens) (UniProt O15111); settings: at 0.1 µM
T2 sequence (whole entry): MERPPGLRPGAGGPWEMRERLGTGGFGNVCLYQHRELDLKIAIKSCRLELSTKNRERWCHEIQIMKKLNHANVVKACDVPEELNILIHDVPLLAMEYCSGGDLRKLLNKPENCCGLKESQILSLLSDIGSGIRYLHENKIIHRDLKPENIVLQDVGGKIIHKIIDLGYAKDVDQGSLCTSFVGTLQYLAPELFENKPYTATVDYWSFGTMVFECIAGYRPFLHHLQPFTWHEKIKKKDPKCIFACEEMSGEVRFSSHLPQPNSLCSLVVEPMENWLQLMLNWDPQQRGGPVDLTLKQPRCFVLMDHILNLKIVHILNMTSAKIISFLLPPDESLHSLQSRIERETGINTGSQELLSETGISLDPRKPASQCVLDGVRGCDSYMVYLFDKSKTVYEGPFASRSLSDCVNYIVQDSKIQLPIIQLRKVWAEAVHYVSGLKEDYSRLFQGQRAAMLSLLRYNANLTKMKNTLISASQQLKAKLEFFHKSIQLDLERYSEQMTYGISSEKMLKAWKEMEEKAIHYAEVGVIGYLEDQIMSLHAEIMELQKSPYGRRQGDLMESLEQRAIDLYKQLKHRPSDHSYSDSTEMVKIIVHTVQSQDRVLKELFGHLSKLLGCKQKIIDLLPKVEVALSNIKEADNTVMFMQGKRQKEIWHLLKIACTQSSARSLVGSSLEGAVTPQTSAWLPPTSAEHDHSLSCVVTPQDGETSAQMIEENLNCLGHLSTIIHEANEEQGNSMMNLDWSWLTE

[7] = target: T2, Inhibitor of nuclear factor kappa-B kinase subunit alpha (Homo sapiens); settings: at 1 µM
[8] = target: T3, Inhibitor of nuclear factor kappa-B kinase subunit beta (Homo sapiens) (UniProt O14920); settings: at 0.1 µM
T3 sequence (whole entry): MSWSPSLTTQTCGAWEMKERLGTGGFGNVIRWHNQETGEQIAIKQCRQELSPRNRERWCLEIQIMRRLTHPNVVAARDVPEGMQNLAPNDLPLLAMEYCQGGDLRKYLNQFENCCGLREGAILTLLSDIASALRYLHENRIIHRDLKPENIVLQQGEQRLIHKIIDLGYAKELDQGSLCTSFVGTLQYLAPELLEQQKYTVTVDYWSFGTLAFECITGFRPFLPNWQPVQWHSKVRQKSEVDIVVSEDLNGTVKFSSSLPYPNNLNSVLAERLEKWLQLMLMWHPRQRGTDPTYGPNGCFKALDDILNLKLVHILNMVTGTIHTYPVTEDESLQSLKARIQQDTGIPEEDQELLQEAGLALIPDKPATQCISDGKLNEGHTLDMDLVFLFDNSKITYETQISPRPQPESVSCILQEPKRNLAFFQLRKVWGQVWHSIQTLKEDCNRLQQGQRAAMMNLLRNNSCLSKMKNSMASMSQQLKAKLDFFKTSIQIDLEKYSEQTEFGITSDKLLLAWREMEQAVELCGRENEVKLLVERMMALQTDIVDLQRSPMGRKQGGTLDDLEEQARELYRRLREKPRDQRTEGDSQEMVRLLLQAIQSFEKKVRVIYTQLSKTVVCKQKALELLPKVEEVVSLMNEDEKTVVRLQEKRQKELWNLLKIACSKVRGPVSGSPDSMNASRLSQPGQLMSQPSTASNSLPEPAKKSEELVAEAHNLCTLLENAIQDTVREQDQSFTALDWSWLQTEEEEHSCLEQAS

[9] = target: T3, Inhibitor of nuclear factor kappa-B kinase subunit beta (Homo sapiens); settings: at 1 µM
[10] = target: T4, Inhibitor of nuclear factor kappa-B kinase subunit epsilon (Homo sapiens) (UniProt Q14164); settings: at 0.1 µM
T4 sequence (whole entry): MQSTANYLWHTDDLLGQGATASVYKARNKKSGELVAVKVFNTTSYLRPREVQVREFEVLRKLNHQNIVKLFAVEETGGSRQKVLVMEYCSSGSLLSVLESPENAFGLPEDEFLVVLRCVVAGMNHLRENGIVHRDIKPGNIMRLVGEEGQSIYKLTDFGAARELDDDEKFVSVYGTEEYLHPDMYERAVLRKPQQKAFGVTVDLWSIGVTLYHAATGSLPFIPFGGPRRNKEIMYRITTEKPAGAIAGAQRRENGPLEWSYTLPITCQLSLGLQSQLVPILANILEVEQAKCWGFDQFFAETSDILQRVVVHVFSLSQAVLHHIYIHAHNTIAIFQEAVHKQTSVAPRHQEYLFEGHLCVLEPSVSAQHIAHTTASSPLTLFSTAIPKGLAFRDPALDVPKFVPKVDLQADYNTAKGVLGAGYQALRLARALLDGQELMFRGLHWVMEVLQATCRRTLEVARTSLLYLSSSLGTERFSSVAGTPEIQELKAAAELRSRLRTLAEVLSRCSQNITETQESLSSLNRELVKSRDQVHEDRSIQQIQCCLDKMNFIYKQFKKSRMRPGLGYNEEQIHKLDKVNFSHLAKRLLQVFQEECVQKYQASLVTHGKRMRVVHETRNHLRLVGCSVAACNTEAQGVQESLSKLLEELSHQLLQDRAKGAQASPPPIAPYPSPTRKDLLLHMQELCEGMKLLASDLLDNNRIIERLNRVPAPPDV

[11] = target: T4, Inhibitor of nuclear factor kappa-B kinase subunit epsilon (Homo sapiens); settings: at 1 µM
[12] = target: T5, Serine/threonine-protein kinase Nek1 (Homo sapiens) (UniProt Q96PY6); settings: at 0.1 µM
T5 sequence (whole entry): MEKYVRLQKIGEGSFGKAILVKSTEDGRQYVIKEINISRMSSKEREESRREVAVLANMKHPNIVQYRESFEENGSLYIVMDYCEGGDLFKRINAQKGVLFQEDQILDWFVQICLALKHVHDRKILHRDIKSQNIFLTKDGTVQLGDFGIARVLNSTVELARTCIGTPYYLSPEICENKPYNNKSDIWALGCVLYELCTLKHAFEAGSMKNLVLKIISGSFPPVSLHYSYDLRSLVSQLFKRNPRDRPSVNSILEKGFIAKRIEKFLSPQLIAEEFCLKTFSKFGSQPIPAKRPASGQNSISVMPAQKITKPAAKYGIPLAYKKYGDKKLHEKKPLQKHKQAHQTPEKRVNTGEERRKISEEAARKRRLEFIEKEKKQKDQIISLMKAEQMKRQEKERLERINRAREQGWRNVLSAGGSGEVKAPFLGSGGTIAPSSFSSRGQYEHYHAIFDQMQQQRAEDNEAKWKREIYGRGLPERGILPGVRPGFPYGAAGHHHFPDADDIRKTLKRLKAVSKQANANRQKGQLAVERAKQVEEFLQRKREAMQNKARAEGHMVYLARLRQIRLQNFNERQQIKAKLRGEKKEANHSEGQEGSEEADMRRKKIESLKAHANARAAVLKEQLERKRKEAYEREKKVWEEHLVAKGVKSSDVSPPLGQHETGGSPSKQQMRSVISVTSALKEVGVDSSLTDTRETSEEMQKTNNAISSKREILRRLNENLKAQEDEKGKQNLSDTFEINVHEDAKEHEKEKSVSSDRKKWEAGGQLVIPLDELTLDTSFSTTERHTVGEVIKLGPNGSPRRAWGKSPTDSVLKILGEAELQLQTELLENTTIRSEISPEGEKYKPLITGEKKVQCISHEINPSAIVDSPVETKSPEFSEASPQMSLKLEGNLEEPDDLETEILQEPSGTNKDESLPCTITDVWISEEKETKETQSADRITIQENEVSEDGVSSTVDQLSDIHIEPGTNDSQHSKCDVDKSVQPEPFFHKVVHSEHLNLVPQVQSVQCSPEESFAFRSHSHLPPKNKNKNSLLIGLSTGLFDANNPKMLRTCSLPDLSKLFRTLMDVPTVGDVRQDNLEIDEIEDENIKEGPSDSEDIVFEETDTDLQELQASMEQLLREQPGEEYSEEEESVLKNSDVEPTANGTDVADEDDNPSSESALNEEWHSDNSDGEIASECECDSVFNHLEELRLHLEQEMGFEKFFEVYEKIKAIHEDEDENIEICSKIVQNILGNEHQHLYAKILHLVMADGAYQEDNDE

[13] = target: T5, Serine/threonine-protein kinase Nek1 (Homo sapiens); settings: at 1 µM
[14] = target: T6, Serine/threonine-protein kinase Nek2 (Homo sapiens) (UniProt P51955); settings: at 0.1 µM
T6 sequence (whole entry): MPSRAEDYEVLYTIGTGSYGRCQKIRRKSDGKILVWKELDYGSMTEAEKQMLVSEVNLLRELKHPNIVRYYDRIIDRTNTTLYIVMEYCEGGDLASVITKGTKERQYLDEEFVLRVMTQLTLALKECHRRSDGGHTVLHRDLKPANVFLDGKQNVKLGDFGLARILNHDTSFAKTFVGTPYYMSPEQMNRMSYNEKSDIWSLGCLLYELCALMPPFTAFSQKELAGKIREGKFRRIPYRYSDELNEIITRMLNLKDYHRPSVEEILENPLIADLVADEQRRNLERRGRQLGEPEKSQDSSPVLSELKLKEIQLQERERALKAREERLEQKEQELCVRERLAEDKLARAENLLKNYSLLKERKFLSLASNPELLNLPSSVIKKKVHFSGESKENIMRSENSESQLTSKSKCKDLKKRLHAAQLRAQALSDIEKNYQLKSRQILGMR

[15] = target: T6, Serine/threonine-protein kinase Nek2 (Homo sapiens); settings: at 1 µM
[16] = target: Serine/threonine-protein kinase Nek6 (Homo sapiens) (UniProt Q9HC98); settings: at 0.1 µM
[17] = target: Serine/threonine-protein kinase Nek6 (Homo sapiens) (UniProt Q9HC98); settings: at 1 µM
[18] = target: Serine/threonine-protein kinase Nek7 (Homo sapiens) (UniProt Q8TDX7); settings: at 0.1 µM
[19] = target: Serine/threonine-protein kinase Nek7 (Homo sapiens) (UniProt Q8TDX7); settings: at 1 µM
[20] = target: T7, Serine/threonine-protein kinase Nek9 (Homo sapiens) (UniProt Q8TD19); settings: at 0.1 µM;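 also: reported value is the mean percent inhibition of NEK9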
T7 sequence (whole entry): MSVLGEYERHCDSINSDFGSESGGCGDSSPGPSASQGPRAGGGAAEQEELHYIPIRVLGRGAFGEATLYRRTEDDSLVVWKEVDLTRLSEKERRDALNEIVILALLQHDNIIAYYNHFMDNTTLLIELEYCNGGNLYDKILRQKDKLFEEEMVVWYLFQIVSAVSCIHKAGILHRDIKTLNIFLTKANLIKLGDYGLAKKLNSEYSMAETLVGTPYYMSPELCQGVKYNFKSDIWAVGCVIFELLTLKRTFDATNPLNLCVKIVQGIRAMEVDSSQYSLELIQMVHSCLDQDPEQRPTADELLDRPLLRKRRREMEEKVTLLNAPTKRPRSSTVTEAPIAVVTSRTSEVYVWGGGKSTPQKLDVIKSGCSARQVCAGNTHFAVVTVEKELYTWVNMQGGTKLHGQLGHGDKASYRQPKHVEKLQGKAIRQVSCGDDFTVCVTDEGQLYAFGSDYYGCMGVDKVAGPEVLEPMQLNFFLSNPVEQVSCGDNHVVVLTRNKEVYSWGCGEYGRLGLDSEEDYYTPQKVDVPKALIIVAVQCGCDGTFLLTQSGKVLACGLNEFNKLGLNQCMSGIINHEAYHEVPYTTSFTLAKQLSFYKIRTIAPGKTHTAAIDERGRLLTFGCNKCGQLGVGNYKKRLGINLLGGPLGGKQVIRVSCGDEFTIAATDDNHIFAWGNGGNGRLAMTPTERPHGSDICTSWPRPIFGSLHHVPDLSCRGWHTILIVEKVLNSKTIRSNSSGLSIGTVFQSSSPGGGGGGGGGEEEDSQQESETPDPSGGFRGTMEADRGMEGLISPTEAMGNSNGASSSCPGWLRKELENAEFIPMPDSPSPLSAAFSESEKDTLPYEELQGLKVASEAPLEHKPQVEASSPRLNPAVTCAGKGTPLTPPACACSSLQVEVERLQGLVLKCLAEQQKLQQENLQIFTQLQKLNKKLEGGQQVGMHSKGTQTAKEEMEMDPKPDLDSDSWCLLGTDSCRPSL

Sequence of Serine/threonine-protein kinase Nek7 (Homo sapiens) (Q8TDX7 whole entry, looked up): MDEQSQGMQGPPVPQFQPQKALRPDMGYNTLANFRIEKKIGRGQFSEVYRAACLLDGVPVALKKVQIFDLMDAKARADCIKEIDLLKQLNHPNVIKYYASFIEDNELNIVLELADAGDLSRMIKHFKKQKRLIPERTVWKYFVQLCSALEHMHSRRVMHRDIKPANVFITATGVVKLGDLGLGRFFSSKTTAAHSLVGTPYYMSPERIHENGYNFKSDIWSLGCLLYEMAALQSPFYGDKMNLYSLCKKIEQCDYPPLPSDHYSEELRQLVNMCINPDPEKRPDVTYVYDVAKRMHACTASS
Sequence of Serine/threonine-protein kinase Nek6 (Homo sapiens) (Q9HC98 whole entry): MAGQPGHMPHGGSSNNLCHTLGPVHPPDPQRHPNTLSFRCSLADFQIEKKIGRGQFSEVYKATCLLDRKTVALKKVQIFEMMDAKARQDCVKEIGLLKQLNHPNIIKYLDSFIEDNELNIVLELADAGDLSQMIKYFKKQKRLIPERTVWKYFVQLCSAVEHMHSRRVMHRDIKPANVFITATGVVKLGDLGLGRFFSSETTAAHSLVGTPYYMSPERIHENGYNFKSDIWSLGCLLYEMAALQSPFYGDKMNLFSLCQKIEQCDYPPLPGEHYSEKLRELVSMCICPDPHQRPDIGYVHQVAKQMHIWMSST
Sequence of Casein kinase II subunit alpha (Homo sapiens) (P68400 whole entry, looked up): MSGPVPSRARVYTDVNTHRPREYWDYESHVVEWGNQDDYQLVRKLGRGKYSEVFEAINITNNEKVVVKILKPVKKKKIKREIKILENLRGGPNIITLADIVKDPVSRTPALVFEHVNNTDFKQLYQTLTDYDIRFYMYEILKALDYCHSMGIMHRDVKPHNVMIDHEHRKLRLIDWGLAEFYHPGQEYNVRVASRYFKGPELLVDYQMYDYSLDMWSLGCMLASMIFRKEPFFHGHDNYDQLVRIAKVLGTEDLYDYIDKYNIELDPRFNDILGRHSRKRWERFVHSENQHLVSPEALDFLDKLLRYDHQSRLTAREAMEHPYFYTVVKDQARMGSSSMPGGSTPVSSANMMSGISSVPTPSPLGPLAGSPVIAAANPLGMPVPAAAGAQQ
Sequence of Sphingosine kinase 1 (Homo sapiens) (Q9NYA1 whole entry): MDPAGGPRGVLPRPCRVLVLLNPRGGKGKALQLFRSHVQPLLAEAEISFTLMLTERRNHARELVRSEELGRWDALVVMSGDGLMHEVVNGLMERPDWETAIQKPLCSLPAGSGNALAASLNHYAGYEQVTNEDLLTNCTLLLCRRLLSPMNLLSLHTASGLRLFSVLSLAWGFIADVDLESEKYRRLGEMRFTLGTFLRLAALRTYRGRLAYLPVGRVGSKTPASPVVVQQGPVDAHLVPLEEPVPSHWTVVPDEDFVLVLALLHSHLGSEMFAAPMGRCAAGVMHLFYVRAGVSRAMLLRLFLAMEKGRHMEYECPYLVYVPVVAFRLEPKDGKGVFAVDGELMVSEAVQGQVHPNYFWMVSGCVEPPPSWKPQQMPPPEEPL

Compound	inhibition [1]	inhibition [2]	inhibition [3]	inhibition [4]	inhibition [5]	inhibition [6]	inhibition [7]	inhibition [8]	inhibition [9]	inhibition [10]	inhibition [11]	inhibition [12]	inhibition [13]	inhibition [14]	inhibition [15]	inhibition [16]	inhibition [17]	inhibition [18]	inhibition [19]	inhibition [20]
c1ccc(Cc2nc3ccc(Nc4ncnc5ccccc45)cc3[nH]2)cc1	-0.48%	0.11%	-0.64%	3.02%	9.95%	-0.9%	6.86%	5.53%	8.45%	5.38%	4.77%	0.8%	6.65%	4.56%	2.85%	3.06%	4.77%	3.7%	3.14%	7.36%
OCc1ccc(-c2nc(-c3ccccn3)c(-c3ccc4c(c3)OCO4)[nH]2)cc1	-4.68%	-0.11%	0.5%	2.74%	-0.37%	6.97%	8.08%	5.29%	4.72%	4.91%	5.41%	2.17%	2.95%	5.76%	4.54%	2.18%	0.25%	3.26%	2.28%	5.12%
